# Laboratory results from PubChem BioAssay AID1159580 (chemical genetic matrix, 2015).
# The whole screen tested about 5,500 compounds, of which about 2,000 (36%) were called active. Inconclusive results (about 18%) are left out. This is one part of the list. Values without a mark were called inactive. Rule as the data show it: active = normalized growth mostly below about 0.91 (no sharp cut-off); inconclusive = no clear call, values can overlap the other calls; inactive = mostly above about 0.92.
# Assay: chemical genetic growth profiling, strain panel (AID 1159580);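 also: tested at 20 µM; growth read once vehicle control cultures reached saturation at 30 °C; 1 = growth at the plate median or of vehicle wells; lower values mean less growth of the strain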
# Settings: S. cerevisiae deletion strains, growth OD
# [1] = locus YHR030C, strain SLT2, hits give low values
# [2] = locus YHR079C, strain IRE1, hits give low values
# [3] = locus YJL095W, strain BCK1, hits give low values
# [4] = locus YJR066W, strain TOR1, hits give low values
# [5] = locus YLR113W, strain HOG1, hits give low values
# [6] = locus YNL183C, strain NPR1, hits give low values
# [7] = locus YOR231W, strain MKK1, hits give low values
# [8] = locus YPL256C, strain CLN2, hits give low values
structure (smiles),measurement,setting,value
C/C(=C\C(=O)OCCCCCCCCC(=O)O)C[C@@H]1OC[C@H](C[C@@H]2O[C@H]2[C@@H](C)[C@H](C)O)[C@@H](O)[C@H]1O,normalized growth,"locus YAL021C, strain ccr4, hits give low values",0.96
same,normalized growth,"locus YAL026C, strain drs2, hits give low values",0.958
same,normalized growth,"locus YAL030W, strain snc1, hits give low values",0.96
same,normalized growth,"locus YBL061C, strain skt5, hits give low values",0.987
same,normalized growth,"locus YBR009C, strain hhf1, hits give low values",0.961
same,normalized growth,"locus YBR023C, strain chs3, hits give low values",0.979
same,normalized growth,"locus YBR171W, strain sec66, hits give low values",0.929
same,normalized growth,"locus YBR231C, strain swc5, hits give low values",0.938
same,normalized growth,"locus YBR279W, strain paf1, hits give low values",0.986
same,normalized growth,"locus YCL011C, strain gbp2, hits give low values",0.972
same,normalized growth,"locus YCL016C, strain dcc1, hits give low values",0.967
same,normalized growth,"locus YCL061C, strain MRC1, hits give low values",0.965
same,normalized growth,"locus YCL069W, strain vba3, hits give low values",0.957
same,normalized growth,"locus YCR088W, strain abp1, hits give low values",0.952
same,normalized growth,"locus YDL005C, strain med2, hits give low values",0.973
same,normalized growth,"locus YDL040C, strain nat1, hits give low values",0.982
same,normalized growth,"locus YDR001C, strain nth1, hits give low values",0.956
same,normalized growth,"locus YDR069C, strain doa4, hits give low values",0.982
same,normalized growth,"locus YDR137W, strain rgp1, hits give low values",0.99
same,normalized growth,"locus YDR159W, strain sac3, hits give low values",0.936
same,normalized growth,"locus YDR195W, strain ref2",0.964
same,normalized growth,"locus YDR297W, strain sur2, hits give low values",0.988
same,normalized growth,"locus YDR334W, strain swr1, hits give low values",0.951
same,normalized growth,"locus YDR335W, strain msn5, hits give low values",0.963
same,normalized growth,"locus YDR392W, strain spt3, hits give low values",0.941
same,normalized growth,"locus YEL003W, strain gim4, hits give low values",0.969
same,normalized growth,"locus YEL037C, strain rad23, hits give low values",0.968
same,normalized growth,"locus YEL061C, strain CIN8 (second series), hits give low values",0.967
same,normalized growth,"locus YER015W, strain faa2, hits give low values",0.99
same,normalized growth,"locus YER016W, strain bim1, hits give low values",0.974
same,normalized growth,"locus YER111C, strain swi4, hits give low values",0.93
same,normalized growth,"locus YER155C, strain BEM2 (second series), hits give low values",0.959
same,normalized growth,"locus YFR010W, strain ubp6, hits give low values",0.984
same,normalized growth,"locus YGL167C, strain pmr1, hits give low values",0.973
same,normalized growth,"locus YGL173C, strain kem1, hits give low values",0.979
same,normalized growth,"locus YGL227W, strain vid30, hits give low values",0.965
same,normalized growth,"locus YGL240W, strain doc1, hits give low values",1.01
same,normalized growth,"locus YGL253W, strain hxk2, hits give low values",0.912
same,normalized growth,"locus YHR013C, strain ard1, hits give low values",0.985
same,normalized growth,"locus YHR027C, strain rpn1, hits give low values",0.987
same,normalized growth,[1],0.895
same,normalized growth,[2],0.919
same,normalized growth,"locus YHR142W, strain chs7, hits give low values",0.98
same,normalized growth,"locus YJL092W, strain hpr5, hits give low values",0.96
same,normalized growth,"locus YJL095W, strain BCK1 (second series), hits give low values",0.965
same,normalized growth,[3],0.898
same,normalized growth,"locus YJL115W, strain asf1, hits give low values",0.954
same,normalized growth,"locus YJL129C, strain trk1, hits give low values",0.993
same,normalized growth,"locus YJL154C, strain vps35, hits give low values",0.968
same,normalized growth,"locus YJL164C, strain tpk1, hits give low values",0.98
same,normalized growth,"locus YJL166W, strain qcr8, hits give low values",1
same,normalized growth,"locus YJL187C, strain SWE1, hits give low values",0.976
same,normalized growth,[4],0.916
same,normalized growth,"locus YKL160W, strain elf1, hits give low values",0.982
same,normalized growth,"locus YKR026C, strain gcn3, hits give low values",0.931
same,normalized growth,"locus YKR091W, strain srl3, hits give low values",0.971
same,normalized growth,"locus YLL001W, strain dnm1, hits give low values",0.949
same,normalized growth,"locus YLL026W, hits give low values",0.971
same,normalized growth,"locus YLL041C, strain sdh2, hits give low values",0.965
same,normalized growth,"locus YLR027C, strain aat2, hits give low values",0.965
same,normalized growth,[5],0.827 (active)
same,normalized growth,"locus YLR221C, strain rsa3, hits give low values",0.982
same,normalized growth,"locus YLR258W, strain gsy2, hits give low values",0.968
same,normalized growth,"locus YLR262C, strain YPT6 (second series), hits give low values",0.962
same,normalized growth,"locus YLR320W, strain mms22, hits give low values",0.968
same,normalized growth,"locus YLR342W, strain FKS1, hits give low values",0.953
same,normalized growth,"locus YLR357W, strain rsc2, hits give low values",0.977
same,normalized growth,"locus YLR370C, strain arc18, hits give low values",0.957
same,normalized growth,"locus YLR384C, strain iki3, hits give low values",0.952
same,normalized growth,"locus YML120C, strain ndi1, hits give low values",0.979
same,normalized growth,"locus YMR058W, strain fet3, hits give low values",0.989
same,normalized growth,"locus YMR125W, strain sto1, hits give low values",0.962
same,normalized growth,"locus YMR129W, hits give low values",0.974
same,normalized growth,"locus YMR205C, strain PFK2, hits give low values",0.896
same,normalized growth,"locus YMR231W, strain pep5, hits give low values",0.961
same,normalized growth,"locus YNL071W, strain lat1, hits give low values",0.989
same,normalized growth,[6],0.89
same,normalized growth,"locus YNL209W, strain ssb2, hits give low values",1
same,normalized growth,"locus YNL248C, strain rpa49, hits give low values",1.02
same,normalized growth,"locus YNL322C, strain KRE1 (second series), hits give low values",0.947
same,normalized growth,"locus YNR049C, strain mso1, hits give low values",0.951
same,normalized growth,"locus YOR001W, strain rrp6, hits give low values",0.991
same,normalized growth,"locus YOR070C, strain gyp1, hits give low values",0.969
same,normalized growth,"locus YOR080W, strain dia2, hits give low values",0.948
same,normalized growth,"locus YOR083W, strain WHI5, hits give low values",0.996
same,normalized growth,"locus YOR106W, strain vam3, hits give low values",0.979
same,normalized growth,[7],0.904
same,normalized growth,"locus YOR265W, strain rbl2, hits give low values",0.982
same,normalized growth,"locus YOR270C, strain vph1, hits give low values",0.987
same,normalized growth,"locus YOR290C, strain snf2, hits give low values",0.979
same,normalized growth,"locus YPL051W, strain arl3, hits give low values",0.984
same,normalized growth,"locus YPL078C, strain atp4, hits give low values",1
same,normalized growth,"locus YPL106C, strain sse1, hits give low values",0.906
same,normalized growth,"locus YPL240C, strain hsp82, hits give low values",0.975
same,normalized growth,[8],0.911
CC(=O)C1CCC2C3CC=C4CC(OS(=O)(=O)O)CC[C@]4(C)C3CC[C@]12C (stereo not given in full),normalized growth,[1],0.973
same,normalized growth,[2],0.984
same,normalized growth,[3],0.953
same,normalized growth,[4],0.877
same,normalized growth,[5],1.03
same,normalized growth,[6],0.902
same,normalized growth,[7],0.977
same,normalized growth,[8],0.975
CC(=O)[C@H]1CCC2C3CC=C4C[C@@H](OS(=O)(=O)O)CC[C@]4(C)C3CC[C@@]21C (stereo not given in full),normalized growth,"locus YAL040C, strain CLN3, hits give low values",0.959
same,normalized growth,"locus YCL061C, strain MRC1 (second series), hits give low values",0.981
same,normalized growth,"locus YDR363W, strain ESC2, hits give low values",1.01
same,normalized growth,"locus YER002W, strain NOP16, hits give low values",0.979
same,normalized growth,"locus YMR263W, strain SAP30, hits give low values",0.978
same,normalized growth,"locus YMR307W, strain GAS1, hits give low values",0.997
same,normalized growth,"locus YNL175C, strain NOP13, hits give low values",0.988
same,normalized growth,"locus YNL197C, strain WHI3, hits give low values",1
same,normalized growth,"locus YNL224C, strain SQS1, hits give low values",0.984
same,normalized growth,"locus YNL322C, strain KRE1, hits give low values",0.964
same,normalized growth,"locus YOR083W, strain WHI5 (second series), hits give low values",0.975
same,normalized growth,"locus YPL241C, strain CIN2, hits give low values",0.984
